Experimental findings from PubChem BioAssay AID687001 (Broad Institute, 2013) are described below.

Measured potencies and affinities stand elsewhere. Active and inactive are the calls of the source.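 The calls were made as follows: active = signal-lowering compounds whose fitted half-maximal concentration is at or below twice the top tested dose in every run; inconclusive = runs disagree, flat 30 to 70% inhibition, or poor curve fit; inactive = the rest.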

Sequence of Protein S100-A4 (Homo sapiens) (P26447 whole entry, looked up): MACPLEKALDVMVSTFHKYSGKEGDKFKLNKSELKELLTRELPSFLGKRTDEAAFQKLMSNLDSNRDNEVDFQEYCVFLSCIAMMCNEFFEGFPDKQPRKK

The assay has as its target Protein S100-A4 (Homo sapiens) (UniProt P26447). Put plainly: S100A4-myosin IIA binding inhibitor potency, dose response, biochemical, fluorescence polarization, cherry-picked hits (AID 687001). The settings on record: FP, S100A4/TAMRA-myosin IIA peptide binding; series mostly up to 11 µM. In general terms: Polarisation of emitted light reports the rotation of a fluorescent probe.
Consider `Cc1cc(C)n2nc(Sc3ncccc3[N+](=O)[O-])nc2n1`, for which the outcome was inactive.
To `O=C(C[C@@H]1CC[C@@H](NC(=O)NC2CCCC2)[C@H](CO)O1)NCc1ccc(F)cc1` belongs “inactive”.
The value for `O=C(NCCN1CCOCC1)c1ccc(/C=C2\Sc3ccccc3N(Cc3ccccc3F)C2=O)cc1` was “inactive”.
Turning to `COc1ccc(C)c2sc(N(CCN(C)C)C(=O)c3ccc4ccccc4c3)nc12`, the molecule was classed as inactive.
The value for `CC1CCN(C(=O)CSc2n[nH]c(-c3cccs3)n2)CC1` was “inactive”; that for `COc1ccc(OCC(=O)N2CCCC2=O)c([N+](=O)[O-])c1` was “inactive”; that for `C[C@H]1CN([C@@H](C)CO)C(=O)c2cc(NC(=O)NC3CCCCC3)ccc2O[C@@H]1CN(C)Cc1ccc(C(=O)O)cc1` was “inactive”.
To `Cn1cnc(S(=O)(=O)N2C[C@H](O)COC[C@@H]3O[C@H](CC(=O)NC4CCCC4)CC[C@H]32)c1` belongs “inactive”.
The value for `Nc1cnccc1C(=O)O` was “inactive”; that for `O=C(CN1C(=O)CCS(=O)(=O)c2ccccc21)Nc1ccc(F)cc1` was “inactive”; that for `O=C(Cc1ccc(Br)cc1)N/N=C/c1cccnc1` was “inactive”.
Regarding `COc1ccccc1N(C)S(=O)(=O)c1ccc(C(=O)NCC2CCCCC2)cc1`, the result was inactive.
Regarding `C[C@@H]1CCCCO[C@H](CN(C)S(=O)(=O)c2ccc(Cl)cc2)[C@@H](C)CN([C@@H](C)CO)C(=O)c2cc(NS(=O)(=O)c3ccc(F)cc3)ccc2O1`, the call was inactive.
The value for `Cc1cc(C)c(NC(=O)CNC(=O)COC(=O)/C=C/c2cccs2)c(C)c1` was “inactive”; that for `COc1ccc(NC(=O)N(C)C[C@H]2Oc3c(NC(=O)NC4CCCCC4)cccc3C(=O)N([C@H](C)CO)C[C@H]2C)cc1` was “inactive”; that for `C[C@H](CO)N1C[C@H](C)[C@H](CN(C)C)Oc2ccc(NS(=O)(=O)c3ccccc3)cc2CC1=O` was “inactive”.
To `C[C@@H]1CN([C@H](C)CO)C(=O)c2cccc(NS(C)(=O)=O)c2O[C@@H]1CN(C)CC1CC1` belongs “inactive”.
The value for `CCNC(=O)[C@@H]1[C@@H](CO)[C@@H]2Cn3c(ccc(-c4ccccc4)c3=O)[C@@H]2N1CC` was “inactive”; that for `C[C@@H]1CN([C@H](C)CO)C(=O)c2cc(-c3ccc(F)cc3)cnc2O[C@H]1CN(C)Cc1cncnc1` was “inactive”; that for `O=C(C[C@H]1C[C@@H]2c3cc(NC(=O)C4CCOCC4)ccc3O[C@@H]2[C@H](CO)O1)NCCN1CCCCC1` was “inactive”.
Turning to `Nc1nc(SCC(=O)c2ccc(Cl)cc2)c2ncn(C3OC(CO)C(O)C3O)c2n1` (centres undefined), the molecule was classed as inactive.
Consider `Cc1cc(=O)oc2c(C)c(OCC(=O)N3CCN(C(=O)C4COc5ccccc5O4)CC3)ccc12` (centres undefined), for which the result was inactive.
As for `CCOc1ccc(NC(=O)CN(C)C(=O)c2cccc3ccccc23)cc1OCC`, the result was inactive.
To `Nc1cccc2c(=O)[nH][nH]c(=O)c12` belongs “inactive”; to `COc1ccc(CN(C)C[C@@H]2OCCCC[C@H](C)Oc3ccc(NS(=O)(=O)c4cn(C)cn4)cc3C(=O)N([C@@H](C)CO)C[C@H]2C)cc1`, “inactive”; to `CC(=O)N1CCCCN2[C@H](CO)[C@H](c3ccc(C#Cc4ccccc4F)cc3)[C@@H]2C1`, “inactive”.
To `CC(NC(=O)COC(=O)c1cc([N+](=O)[O-])ccc1N1CCOCC1)c1ccc(F)cc1` (centres undefined) belongs “inactive”; to `Nc1[nH]c(C(=O)c2ccccc2)c(-c2ccccc2C(F)(F)F)c1C(=O)NCc1cccc2ccccc12`, “inactive”; to `COc1ccc(OCC(=O)N2CCN(S(=O)(=O)c3ccc(Cl)s3)CC2)cc1`, “inactive”.
Consider `O=S(=O)(NCCN1CCOCC1)c1ccc(-c2ccc(S(=O)(=O)NCCN3CCOCC3)cc2)cc1`, for which the call was inactive.
To `C[C@@H]1CN([C@@H](C)CO)C(=O)c2cc(C#C[C@@H](C)O)cnc2O[C@H]1CN(C)C(=O)Cc1ccncc1` belongs “inactive”.
To `Cc1ccc(S(=O)(=O)Nc2ccc3c(c2)C(=O)N([C@H](C)CO)C[C@@H](C)[C@@H](CN(C)S(=O)(=O)c2ccc(C)cc2)OCCCC[C@@H](C)O3)cc1` belongs “inactive”.
As for `Cc1cccc(-n2nc3c(c2NC(=O)c2cc4ccccc4o2)CS(=O)(=O)C3)c1`, the call was inactive.
For the molecule `O=C1N[C@@H](Cc2ccccc2)COC(=O)[C@@H](Cc2ccc(F)cc2)CC/C=C/C[C@H]1CC(=O)N(CCO)Cc1ccccc1`, the molecule was classed as inactive.
The value for `COc1ccccc1S(=O)(=O)N[C@H]1CC[C@H](CC(=O)N2CCN(C)CC2)O[C@@H]1CO` was “inactive”.
For the molecule `CCCNC(=O)[C@@H]1[C@@H](CO)[C@@H]2Cn3c(cccc3=O)[C@H]1N2CCC(F)(F)F`, the molecule was classed as inactive.
The value for `CCCCn1c(N)c(N(CC)C(=O)CSCc2ccc(C)cc2)c(=O)[nH]c1=O` was “inactive”; that for `COc1ccccc1CN1[C@H](CO)[C@H]2c3ccccc3N(C(=O)c3cccnc3)C[C@H]21` was “inactive”; that for `O=S(=O)(NCC(c1ccc2c(c1)OCO2)N1CCN(c2ccccc2)CC1)c1ccccc1` (centres undefined) was “inactive”.
